From PubChem BioAssay (Tox21)
Records with an inconclusive call do not appear. Calls of active or inactive are those of the source. Unless noted, calls follow the shape of the full dose curve.

Tests used:
[1] = Nuclear factor erythroid 2-related factor 2/antioxidant responsive element (Nrf2/ARE) small molecule agonists: qHTS cell viability counter screen in human keratinocytes (AID 1919968; active = well fitted curve in the direction sought with a large enough effect in the repeat runs; an effect the other way counts as inactive or inconclusive; also: nearly all actives have a fitted effect of over 55% in size)
Outline: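 Parallel cytotoxicity read: KeratinoSens HaCaT cells, compound treatment 23 h, viability by CellTiter-Fluor fluorescence 1 h post-reagent.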

[2] = Nuclear factor erythroid 2-related factor 2/antioxidant responsive element (Nrf2/ARE) small molecule agonists: luciferase reporter gene qHTS assay in human keratinocytes (AID 1919969); also: nearly all actives have a fitted effect of over 35% in size
[3] = target: Gonadotropin-releasing hormone receptor (Homo sapiens) (UniProt P30968); assay: Human gonadotropin-releasing hormone receptor (GnRHR) small molecule agonists, calcium flux assay in GnRHR-HEK293 cells (AID 1920063); also: nearly all actives have a fitted effect of over 35% in size
Chain of Gonadotropin-releasing hormone receptor (Homo sapiens) (P30968 whole entry, looked up): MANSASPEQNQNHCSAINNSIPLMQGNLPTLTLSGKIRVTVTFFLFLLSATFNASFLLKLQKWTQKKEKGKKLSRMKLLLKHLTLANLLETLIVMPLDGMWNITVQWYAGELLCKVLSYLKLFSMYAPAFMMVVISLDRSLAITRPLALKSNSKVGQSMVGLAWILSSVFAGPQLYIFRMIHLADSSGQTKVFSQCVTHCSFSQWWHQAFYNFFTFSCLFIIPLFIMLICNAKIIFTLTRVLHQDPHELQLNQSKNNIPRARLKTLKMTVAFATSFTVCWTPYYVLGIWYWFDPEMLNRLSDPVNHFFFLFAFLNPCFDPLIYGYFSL
Outline: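 Calcium flux, agonist mode, human GnRHR stably integrated in HEK293; dye 1 h at 37 C before compound; Ex/Em=480/540 kinetic read, 3 min; 15 concentrations, triplicate.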

[4] = target: KiSS-1 receptor (Homo sapiens) (UniProt Q969F8); assay: Human kisspeptin (KISS1R) small molecule agonists, calcium flux assay in KISS1R-HEK293 cells (AID 1920064; active = well fitted curve in the direction sought with a large enough effect in the repeat runs; an effect the other way counts as inactive or inconclusive)
Chain of KiSS-1 receptor (Homo sapiens) (Q969F8 whole entry, looked up): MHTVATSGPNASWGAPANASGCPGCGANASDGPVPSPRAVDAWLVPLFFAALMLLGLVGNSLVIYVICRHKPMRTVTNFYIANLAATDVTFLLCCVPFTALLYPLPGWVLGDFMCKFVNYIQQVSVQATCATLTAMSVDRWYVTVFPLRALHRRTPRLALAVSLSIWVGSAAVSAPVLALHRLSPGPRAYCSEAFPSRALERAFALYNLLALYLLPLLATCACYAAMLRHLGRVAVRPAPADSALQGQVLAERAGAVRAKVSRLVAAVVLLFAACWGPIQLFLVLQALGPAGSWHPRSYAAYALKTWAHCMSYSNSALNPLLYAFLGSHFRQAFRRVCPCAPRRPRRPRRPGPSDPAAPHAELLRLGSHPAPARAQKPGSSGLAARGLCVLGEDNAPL
Outline: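 Triplicate 15-concentration series were applied to dye-loaded human KISS1R HEK293 cells, and agonist-evoked calcium fluorescence was captured for 3 min.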

[5] = G protein-coupled receptor (GPCR) small molecule agonists, calcium flux assay: HEK293 wild type cell line counter screen (AID 1920065)
Outline: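 Non-specific calcium responders were flagged by adding DMSO-dissolved compounds to dye-loaded cells and reading 480/540 nm fluorescence each second for 3 min; ATP served as positive control.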

[6] = p53 small molecule agonists, cell-based qHTS assay with human liver microsomes: qHTS cell viability counter screen (AID 1963579); also: nearly all actives have a fitted effect of over 45% in size
Outline: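 Viability of p53RE-bla cells is measured as CellTiter-Glo luminescence following a 16 h, 37 C incubation with compound, liver microsomes from human donors and NADPH.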

[7] = p53 small molecule agonists, cell-based qHTS assay with rat liver microsomes: qHTS cell viability counter screen (AID 1963580); also: nearly all actives have a fitted effect of over 45% in size
Outline: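 Cytotoxicity counter screen: intracellular ATP measured by CellTiter-Glo luminescence in the same wells as the beta-lactamase reporter read, on HCT-116 p53RE-bla cells exposed 16 h at 37 C to compounds with rat liver microsomes and NADPH, each 0.5 mg/mL final.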

[8] = p53 small molecule agonists, cell-based qHTS assay: qHTS cell viability counter screen (AID 1963581); also: nearly all actives have a fitted effect of over 45% in size
Outline: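 Multiplexed with the reporter read, a CellTiter-Glo step (30 min, room temperature) gauges ATP-based viability of HCT-116 p53RE-bla cells after 16 h compound incubation at 37 C.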

[9] = target: 5-hydroxytryptamine receptor 2A (Homo sapiens) (UniProt P28223); assay: 5-hydroxytryptamine receptor 2A (HTR2A) small molecule antagonists, cell-based qHTS assay (AID 1963586); also: nearly all actives have a fitted effect of over 45% in size
Chain of 5-hydroxytryptamine receptor 2A (Homo sapiens) (P28223 whole entry, looked up): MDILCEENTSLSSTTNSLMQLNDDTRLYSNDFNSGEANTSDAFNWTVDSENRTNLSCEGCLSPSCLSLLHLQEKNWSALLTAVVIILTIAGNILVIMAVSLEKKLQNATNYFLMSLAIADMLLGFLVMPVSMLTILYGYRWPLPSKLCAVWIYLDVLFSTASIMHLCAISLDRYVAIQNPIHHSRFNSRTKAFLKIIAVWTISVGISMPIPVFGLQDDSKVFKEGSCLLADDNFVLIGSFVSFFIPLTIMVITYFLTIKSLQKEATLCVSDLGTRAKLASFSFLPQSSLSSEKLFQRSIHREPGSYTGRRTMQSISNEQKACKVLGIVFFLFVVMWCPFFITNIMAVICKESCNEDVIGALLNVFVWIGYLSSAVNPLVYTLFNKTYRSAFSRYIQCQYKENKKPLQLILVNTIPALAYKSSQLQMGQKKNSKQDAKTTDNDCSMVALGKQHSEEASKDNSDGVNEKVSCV
Outline: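 CHO cells stably expressing human HTR2A were plated for 18 h at 37 C, then loaded with calcium dye for 1 h. Compounds were preincubated 5 min at room temperature before DOI (4 nM solution) was added. Kinetic fluorescence was read for 3 min.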

[10] = target: 5-hydroxytryptamine receptor 2A (Homo sapiens) (UniProt P28223); assay: 5-hydroxytryptamine receptor 2A (HTR2A) small molecule agonists, cell-based qHTS assay (AID 1963587); also: nearly all actives have a fitted effect of over 30% in size
Outline: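 CHO cells stably expressing human HTR2A, plated 18 h, loaded with calcium dye 1 h at 37 C. Agonist mode: compounds added and intracellular calcium fluorescence recorded kinetically for 2 min at 1 sec intervals.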

[11] = target: Muscarinic acetylcholine receptor M1 (Homo sapiens) (UniProt P11229); assay: Cholinergic receptor muscarinic 1 (CHRM1) small molecule antagonists, cell-based qHTS assay (AID 1963588); also: nearly all actives have a fitted effect of over 40% in size
Chain of Muscarinic acetylcholine receptor M1 (Homo sapiens) (P11229 whole entry, looked up): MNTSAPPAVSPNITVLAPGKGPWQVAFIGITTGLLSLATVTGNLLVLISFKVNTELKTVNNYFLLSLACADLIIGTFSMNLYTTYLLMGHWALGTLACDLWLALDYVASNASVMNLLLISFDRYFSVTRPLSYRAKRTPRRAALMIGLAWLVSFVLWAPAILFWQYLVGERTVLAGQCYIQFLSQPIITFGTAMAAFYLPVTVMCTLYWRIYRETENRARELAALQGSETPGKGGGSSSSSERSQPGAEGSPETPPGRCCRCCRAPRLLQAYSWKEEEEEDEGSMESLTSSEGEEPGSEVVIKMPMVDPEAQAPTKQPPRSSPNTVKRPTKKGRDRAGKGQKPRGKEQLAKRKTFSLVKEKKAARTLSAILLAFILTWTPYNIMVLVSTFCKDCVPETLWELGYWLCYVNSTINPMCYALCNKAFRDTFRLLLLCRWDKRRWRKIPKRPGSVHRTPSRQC
Outline: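 Compounds were tested at 15 concentrations in three independent runs. Dye-loaded CHRM1-CHO cells were exposed 5 min at room temperature before stimulation by acetylcholine added at 50nM. Intracellular calcium was read kinetically on FDSS for 3 min.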

[12] = cAMP Responsive Elements (CRE) small molecule agonists, cell-based qHTS assay (AID 1963590)
Outline: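 Quantitative HTS for CRE agonists: HEK 293T CRE-bla cells, overnight plating, 3 h compound incubation at 37 C/5% CO2, then 2 h room-temperature LiveBLAzer B/G FRET substrate loading.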

[13] = cAMP Responsive Elements (CRE) small molecule antagonists, cell-based qHTS assay (AID 1963591; active = well fitted inhibition curve with a large enough effect in the signal ratio in the repeat runs, not every such curve was filed as active; the % refers to the signal ratio)
Outline: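 Fluorescence intensity from cleaved LiveBLAzer B/G substrate (2 h, room temperature) quantified CRE-bla activity in HEK 293T cells exposed 3 h to compound with 0.25 uM final NKH477.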

[14] = target: Beta-2 adrenergic receptor (Homo sapiens) (UniProt P07550); assay: Adrenergic beta2 receptor (ADRB2) small molecule antagonists, cell-based qHTS assay (AID 1963592); also: series mostly up to about 92 µM; nearly all actives have a fitted effect of over 50% in size
Chain of Beta-2 adrenergic receptor (Homo sapiens) (P07550 whole entry, looked up): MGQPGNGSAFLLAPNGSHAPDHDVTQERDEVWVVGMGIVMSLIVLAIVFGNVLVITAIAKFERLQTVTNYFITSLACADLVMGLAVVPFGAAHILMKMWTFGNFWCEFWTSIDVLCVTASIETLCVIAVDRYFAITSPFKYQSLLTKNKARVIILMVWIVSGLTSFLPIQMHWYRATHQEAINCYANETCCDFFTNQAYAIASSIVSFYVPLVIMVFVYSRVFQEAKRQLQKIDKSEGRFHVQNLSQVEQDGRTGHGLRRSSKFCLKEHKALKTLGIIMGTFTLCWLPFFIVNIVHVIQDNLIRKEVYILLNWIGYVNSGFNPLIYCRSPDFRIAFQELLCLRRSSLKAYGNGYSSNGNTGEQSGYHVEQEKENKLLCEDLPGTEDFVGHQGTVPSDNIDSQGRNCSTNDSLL
Outline: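 Assay format: CHO-ADRB2 cells, 18-20hr seeding at 37C/5% CO2, then compound plus 1nM isoproterenol agonist mix for 0.5hr RT. Homogeneous time-resolved fluorescence cAMP detection after 1hr, expressed as 665/615 nm ratio.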

[15] = target: D(2) dopamine receptor (Homo sapiens) (UniProt P14416); assay: Dopamine D2 receptor (DRD2) small molecule agonists, cell-based qHTS assay (AID 1963594); also: nearly all actives have a fitted effect of over 35% in size
Chain of D(2) dopamine receptor (Homo sapiens) (P14416 whole entry, looked up): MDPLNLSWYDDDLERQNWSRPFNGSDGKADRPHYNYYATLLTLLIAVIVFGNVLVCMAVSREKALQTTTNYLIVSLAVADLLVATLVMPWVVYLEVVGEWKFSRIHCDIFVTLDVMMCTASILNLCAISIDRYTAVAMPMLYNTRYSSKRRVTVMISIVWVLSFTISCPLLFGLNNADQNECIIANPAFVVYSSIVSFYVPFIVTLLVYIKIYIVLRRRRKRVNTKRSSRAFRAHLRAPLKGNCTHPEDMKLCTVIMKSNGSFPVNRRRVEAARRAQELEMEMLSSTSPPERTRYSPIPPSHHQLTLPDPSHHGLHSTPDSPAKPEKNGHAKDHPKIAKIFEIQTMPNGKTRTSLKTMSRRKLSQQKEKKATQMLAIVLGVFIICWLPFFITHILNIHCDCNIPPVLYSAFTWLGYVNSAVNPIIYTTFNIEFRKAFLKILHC
Outline: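 HEK293 cells stably expressing human DRD2, pre-treated with PDE inhibitor Ro20-1724 (0.1 mM final) and compound 10 min at room temperature, then stimulated with NKH477 (200nM […]) for 30 min. cAMP read by HTRF (665/620 nm).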

[16] = target: D(2) dopamine receptor (Homo sapiens) (UniProt P14416); assay: Dopamine D2 receptor (DRD2) small molecule antagonists, cell-based qHTS assay (AID 1963595; active = well fitted inhibition curve with a large enough effect in the signal ratio in the repeat runs, with a control signal flat; the % refers to the signal ratio)
Outline: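 HEK293 cells stably expressing DRD2, preincubated with 0.1 mM Ro20-1724 and compounds 10 min, were stimulated with 200 nM NKH477 plus 12 nM quinpirole for 30 min at room temperature; cAMP measured by HTRF (665/620 nm).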

[17] = target: Muscarinic acetylcholine receptor M1 (Homo sapiens) (UniProt P11229); assay: Cholinergic receptor muscarinic 1 (CHRM1) small molecule agonists, cell-based qHTS assay (AID 1963589); also: nearly all actives have a fitted effect of over 35% in size
Outline: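 qHTS, 15-point titration, 3 independent runs: compounds pin-transferred onto dye-loaded CHRM1-CHO cells (human M1), calcium fluorescence followed every second to detect agonism.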

[18] = target: Beta-2 adrenergic receptor (Homo sapiens) (UniProt P07550); assay: Adrenergic beta2 receptor (ADRB2) small molecule agonists, cell-based qHTS assay (AID 1963593);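 also: CHO cells stably overexpressing human ADRB2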
Outline: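 CHO cells stably over-expressing ADRB2 were plated overnight at 37C, then dosed with compounds plus a stimulation mix containing 100uM IBMX and 25uM Ro-20-1724 for 0.5hr at room temperature. cAMP was measured by HTRF competition, 1hr.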

Measured: Potency

CCOC(=O)[C@@](C)(N)Cc1ccc(O)c(O)c1
not listed: [17] | [18]
inactive: all other assays above

COc1ccc(/C=N/NC(=O)c2ccncc2)cc1OC
not listed: [11] | [15] | [16] | [18]
inactive: all other assays above

NC(=O)c1ccccc1
not listed: [17]
inactive: all other assays above

CCN(CCC#N)c1ccccc1
not listed: [13] | [17]
inactive: all other assays above

Cc1ccccc1N=C(N)N=C(N)N
not listed: [16] | [17]
inactive: all other assays above

CCOC(=O)c1ccc(C#Cc2ccc3c(c2)C(C)(C)CCS3)nc1
not listed: [12] | [13]
inactive: all other assays above

CC(O)C1CCCCC1 (stereo unspecified)
not listed: [17] | [18]
inactive: all other assays above
